Records with an inconclusive call do not appear. The source made the active and inactive calls.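 How the source made its calls, unless noted: active means binding below the plate cutoff, the plate median minus 3 SD, with a reading above zero; inconclusive means below the plate cutoff but reading exactly zero; inactive means the rest.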

What is called inhibition is the change of the read-out against control, counted positive when it falls.

Test [1] in a line: yeast TOR pathway RPL19A-GFP modulators, primary screen, cell-based, S. cerevisiae, multiplex flow cytometry (AID 1862; in the data active means percent of DMSO control GFP below about 86%;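 further: lower values mimic rapamycin by blocking the RPL19A rise seen in DMSO cells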). The following applies: S. cerevisiae RPL19A-GFP strain, flow cytometry fluorescence, 3 h; at 10 µM; stronger effect = lower value.
Test [2] can be described thus: modulators of MEP2-GFP levels in yeast, primary screen, S. cerevisiae, multiplex flow cytometry (AID 1867;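 active means GFP response, as percent of the DMSO control, above the screen-wide mean plus 3 SD, about 139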;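 further: median GFP channel fluorescence of barcode-gated MEP2-GFP cells measured by flow cytometry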). The conditions noted are these: S. cerevisiae MEP2-GFP strain, 3 h, at 10 µM, stronger effect = higher value, 100% means same as DMSO wells. On the technique in general: Flow cytometry measures light scatter and fluorescence of single cells or particles in a stream.
Test [3] can be described thus: modulators of CIT2-GFP expression in yeast, primary screen, S. cerevisiae, GFP fusion, multiplex flow cytometry (AID 1870;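 active means percent response above a set limit, the screen-wide mean plus 3 SD, cut at about 130% in these data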;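 further: barcoded CIT2-GFP strain pooled with four other GFP strains with rapamycin as positive control; median GFP fluorescence per well over plate mean of DMSO wells so 100% = DMSO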). The conditions noted are these: 3 h, at 10 µM, stronger effect = higher value.
Test [4] is described as follows: modulators of LAP4-GFP expression in yeast, primary screen, S. cerevisiae, multiplex flow cytometry (AID 1873;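 active means GFP signal, as percent of the solvent control, above the screen mean plus 3 SD, about 149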). The conditions noted are these: 3 h, at 10 µM, stronger effect = higher value.
The nature of test [5]: modulators of AGP1-GFP expression in yeast TOR pathway, primary screen, cell-based, multiplex flow cytometry, S. cerevisiae (AID 1887;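 active means GFP signal above the screen-wide mean plus 3 SD, that is over about 124.5% of the solvent control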;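 further: AGP1-GFP fusion strain of S. cerevisiae within a five-strain barcoded multiplex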). The conditions noted are these: 3 h, at 10 µM, stronger effect = higher value.
A short description of test [6]: inhibitors of CD8+ T cell-vesicle binding, pilot screen, LFA-1/ICAM-1 modulator project, MLPCN validation set, flow cytometry (AID 2523;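 active means response below a set limit, under 55% cells CD8-positive and vesicle-bound, and CD8 cells' 90th-percentile brightness under 279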;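 on vesicle binding response: mean PE anti-B7-1 fluorescence of CD8+ cells relative to row control; 100% = QL9-loaded vesicles with DMSO vehicle in the same plate row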). The conditions noted are these: 2C mouse CD8+ T cells, at 7 µM, stronger effect = lower value; double positive events: measured here: CD8+/vesicle+ event percentage.
For test [7], the target named is Integrin beta-1 (Homo sapiens) + Integrin alpha-4 (Homo sapiens) (UniProt P13612+P05556). The test is described as follows: inhibition of HUTS-21 binding to VLA-4, pilot screen, VLA-4 allosteric modulator project, U937 cells, HUTS-21 mAb, flow cytometry, validation set (AID 2674;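 active means inhibition above 50%, about 3 SD of the validation set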;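 further: antibody binding induced by the VLA-4 ligand LDV present at three times its Kd; 0% = LDV ligand with antibody and no compound and 100% = antibody without LDV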). The following applies: HUTS-21 LIBS mAb binding, at 6.7 µM, stronger effect = higher value, binding induced by LDV ligand.

Test [8] in a line: superoxide lowering in aged yeast cells, pilot screen, validation compound set (AID 2706;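 active means superoxide response below 65% of plate, a cut near 3 SD across the whole screen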;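 further: yeast exposed to compound for one week at 30 degrees C before staining; 100% = mean of all compound wells on the same plate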). The following applies: S. cerevisiae aging, superoxide DHE fluorescence; at 10 µM; stronger effect = lower value.
Test [9] addresses Beta-adrenergic receptor kinase 1 (Homo sapiens) (UniProt P25098). The test is described as follows: GRK2 binders displacing RNA aptamer, biochemical, validation, human GRK2, bead flow cytometry (AID 488806;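 active means aptamer binding inhibition above 30%, about 3 SD of noise from non-fluorescent compounds; inactive means inhibition at or below 30%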). The following applies: bead-bound GRK2, FAM-aptamer displacement, at 10 µM, stronger effect = higher value.
The target of test [10] is Beta-2 adrenergic receptor (Homo sapiens) (UniProt P07550). The test is described as follows: beta2AR agonists driving receptor internalization, pilot screen, cell-based, FAP fluorogen, flow cytometry, validation set (AID 504459;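 active means percent response above 42, roughly 3 SD of non-fluorescent test compounds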;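 further: agonist-driven loss of surface beta2AR via internalization measured by FAP dye flow cytometry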). The following applies: Am2.2-beta2AR cells, FAP surface receptor flow cytometry; at 10 µM; stronger effect = higher value.
In test [11] the target is AP-2 complex subunit beta (Homo sapiens) (UniProt P63010). Briefly: inhibitors of arrestin peptide binding to AP2, pilot screen, biochemical, validation set, GST-AP2 beads, flow cytometry (AID 504541;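 active means inhibition above 54%, about 3 SD of non-fluorescent compounds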;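 further: AP2 carries R879A mutation and is captured from E. coli lysate; bead-bound FITC arrestin peptide fluorescence measuring arrestin peptide binding to AP2; 0% = DMSO wells and 100% = excess unlabeled arrestin peptide control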). The following applies: FITC arrestin peptide, at 10 µM, stronger effect = higher value, AP2 beta2 appendage fragment, R879A mutant.
Test [12] can be described thus: yeast V-ATPase proton transport modulators, S. cerevisiae, pHLuorin, HTS validation (AID 504600; in the data active means response above about 15%;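 further: plate controls were DMSO for no effect and reference compound for full effect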). The conditions noted are these: S. cerevisiae pHLuorin cytosolic pH, at 10 µM, stronger effect = higher value.
Test [13] deals with anti-desmoglein-3 scFv antibody binding to human DSG3. The test is described as follows: inhibitors of anti-DSG3 scFv binding to DSG3, pilot screen, biochemical, validation compound set, bead-based, flow cytometry (AID 588368).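 Further: signal is the median channel fluorescence of bead-bound GFP antibody.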 The conditions noted are these: Protein G beads, DSG3-Fc, scFv-GFP binding, at 10 µM, stronger effect = lower value.
Test [14] is described as follows: inhibitors of fungal efflux pumps CDR1, CDR2, MDR1, pilot screen, validation compound set, multiplex, phenotypic (AID 588506;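 active means efflux inhibition above 0.42, the validation set average plus 4 SD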;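 further: Nile Red retained in cells so higher fluorescence means more efflux inhibition; 0 = negative control wells and 1 = enniatin B 25 µM full block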). The following applies: S. cerevisiae pump-expressing triplex, Nile Red efflux flow cytometry; at 10 µM; stronger effect = higher value; the pumps come from Candida albicans.
The target in test [15] is ATP-binding cassette sub-family B member 6 (Homo sapiens) (UniProt Q9NP58). Briefly: ABCB6 transporter inhibitors, pilot screen, K562-ABCB6 cells, flow cytometry, validation set (AID 588550;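 active means inhibition above the screen-wide mean plus 3 SD, about 51%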;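 further: 0% = DMSO wells and 100% = benzethonium chloride 70 µM positive control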). The following applies: K562-ABCB6 porphyrin accumulation, 1 h, at 10 µM, stronger effect = higher value.
The nature of test [16]: promoters of myeloid differentiation in arrested cells, primary screen, cell-based, GFP/MAC1 double positive, flow cytometry, validation set (AID 588685;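 active means differentiation response of at least 50%, scaled between solvent and reference control, from cells with both markers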;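 further: compound exposure lasts four days before antibody staining and flow analysis; 0% = DMSO wells and 100% = 5 µM fulvestrant positive control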). The conditions noted are these: ER-HoxA9 marrow cells, stronger effect = higher value, normalized: vehicle 0, fulvestrant 100.

Chain of Beta-adrenergic receptor kinase 1 (Homo sapiens) (P25098 whole entry, looked up): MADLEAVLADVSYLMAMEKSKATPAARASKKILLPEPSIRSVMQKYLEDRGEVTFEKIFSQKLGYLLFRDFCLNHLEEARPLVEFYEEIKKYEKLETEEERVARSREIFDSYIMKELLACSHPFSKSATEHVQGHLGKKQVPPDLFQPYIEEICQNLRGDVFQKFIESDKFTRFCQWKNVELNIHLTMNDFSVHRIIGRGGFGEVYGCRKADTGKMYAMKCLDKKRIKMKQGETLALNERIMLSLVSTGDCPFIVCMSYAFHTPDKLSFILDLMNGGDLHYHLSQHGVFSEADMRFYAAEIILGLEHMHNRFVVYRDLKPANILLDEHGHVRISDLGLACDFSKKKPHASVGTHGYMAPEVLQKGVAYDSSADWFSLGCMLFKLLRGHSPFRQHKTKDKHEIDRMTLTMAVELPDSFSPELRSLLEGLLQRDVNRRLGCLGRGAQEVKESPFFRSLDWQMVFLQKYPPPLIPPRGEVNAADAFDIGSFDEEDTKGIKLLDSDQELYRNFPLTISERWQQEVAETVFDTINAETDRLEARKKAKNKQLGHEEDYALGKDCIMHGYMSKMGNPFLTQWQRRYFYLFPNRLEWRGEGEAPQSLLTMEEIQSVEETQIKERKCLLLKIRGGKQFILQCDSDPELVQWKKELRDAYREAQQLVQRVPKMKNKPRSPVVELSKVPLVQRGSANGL
Chain of ATP-binding cassette sub-family B member 6 (Homo sapiens) (Q9NP58 whole entry, looked up): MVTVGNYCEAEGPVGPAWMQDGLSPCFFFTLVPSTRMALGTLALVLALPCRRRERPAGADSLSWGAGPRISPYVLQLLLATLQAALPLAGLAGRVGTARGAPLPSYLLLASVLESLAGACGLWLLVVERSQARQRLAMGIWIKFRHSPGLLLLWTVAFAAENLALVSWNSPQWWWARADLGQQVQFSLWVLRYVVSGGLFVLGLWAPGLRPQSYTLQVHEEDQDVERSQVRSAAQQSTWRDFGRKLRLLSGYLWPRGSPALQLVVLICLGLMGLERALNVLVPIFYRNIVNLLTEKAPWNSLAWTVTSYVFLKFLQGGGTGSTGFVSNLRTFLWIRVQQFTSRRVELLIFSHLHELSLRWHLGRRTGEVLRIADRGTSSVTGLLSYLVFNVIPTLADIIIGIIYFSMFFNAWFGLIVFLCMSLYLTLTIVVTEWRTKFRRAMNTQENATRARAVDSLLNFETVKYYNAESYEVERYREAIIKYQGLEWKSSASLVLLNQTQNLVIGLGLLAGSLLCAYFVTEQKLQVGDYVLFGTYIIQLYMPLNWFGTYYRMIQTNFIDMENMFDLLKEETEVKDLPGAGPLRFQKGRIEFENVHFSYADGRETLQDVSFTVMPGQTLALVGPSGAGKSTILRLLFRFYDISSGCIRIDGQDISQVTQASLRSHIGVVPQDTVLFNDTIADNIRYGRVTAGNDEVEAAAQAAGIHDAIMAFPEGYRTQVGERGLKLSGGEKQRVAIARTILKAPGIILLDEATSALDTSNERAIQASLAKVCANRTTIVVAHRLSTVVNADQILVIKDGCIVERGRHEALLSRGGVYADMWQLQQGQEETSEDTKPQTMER
Chain of Integrin beta-1 (Homo sapiens) + Integrin alpha-4 (Homo sapiens) (P05556 whole entry, looked up): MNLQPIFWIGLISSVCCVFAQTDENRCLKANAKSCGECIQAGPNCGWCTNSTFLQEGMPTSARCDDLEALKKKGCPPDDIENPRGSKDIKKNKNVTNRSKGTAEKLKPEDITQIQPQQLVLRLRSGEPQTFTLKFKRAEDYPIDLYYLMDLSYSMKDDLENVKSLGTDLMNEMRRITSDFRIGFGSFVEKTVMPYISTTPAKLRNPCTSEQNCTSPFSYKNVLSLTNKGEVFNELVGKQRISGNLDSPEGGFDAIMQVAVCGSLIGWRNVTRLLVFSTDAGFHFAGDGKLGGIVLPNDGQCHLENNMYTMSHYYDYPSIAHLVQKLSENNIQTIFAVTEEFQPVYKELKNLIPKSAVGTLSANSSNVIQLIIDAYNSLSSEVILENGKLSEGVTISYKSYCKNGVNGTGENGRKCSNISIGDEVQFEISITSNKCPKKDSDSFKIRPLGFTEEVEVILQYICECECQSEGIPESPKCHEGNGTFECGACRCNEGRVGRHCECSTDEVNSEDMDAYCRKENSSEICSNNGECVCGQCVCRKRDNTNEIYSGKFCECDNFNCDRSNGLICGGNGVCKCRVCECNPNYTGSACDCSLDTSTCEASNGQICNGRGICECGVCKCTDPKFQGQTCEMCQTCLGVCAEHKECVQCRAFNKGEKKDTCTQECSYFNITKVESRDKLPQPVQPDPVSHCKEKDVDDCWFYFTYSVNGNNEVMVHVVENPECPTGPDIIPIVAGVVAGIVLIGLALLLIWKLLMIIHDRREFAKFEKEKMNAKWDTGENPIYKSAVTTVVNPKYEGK
Chain of Integrin beta-1 (Homo sapiens) + Integrin alpha-4 (Homo sapiens) (P13612 whole entry, looked up): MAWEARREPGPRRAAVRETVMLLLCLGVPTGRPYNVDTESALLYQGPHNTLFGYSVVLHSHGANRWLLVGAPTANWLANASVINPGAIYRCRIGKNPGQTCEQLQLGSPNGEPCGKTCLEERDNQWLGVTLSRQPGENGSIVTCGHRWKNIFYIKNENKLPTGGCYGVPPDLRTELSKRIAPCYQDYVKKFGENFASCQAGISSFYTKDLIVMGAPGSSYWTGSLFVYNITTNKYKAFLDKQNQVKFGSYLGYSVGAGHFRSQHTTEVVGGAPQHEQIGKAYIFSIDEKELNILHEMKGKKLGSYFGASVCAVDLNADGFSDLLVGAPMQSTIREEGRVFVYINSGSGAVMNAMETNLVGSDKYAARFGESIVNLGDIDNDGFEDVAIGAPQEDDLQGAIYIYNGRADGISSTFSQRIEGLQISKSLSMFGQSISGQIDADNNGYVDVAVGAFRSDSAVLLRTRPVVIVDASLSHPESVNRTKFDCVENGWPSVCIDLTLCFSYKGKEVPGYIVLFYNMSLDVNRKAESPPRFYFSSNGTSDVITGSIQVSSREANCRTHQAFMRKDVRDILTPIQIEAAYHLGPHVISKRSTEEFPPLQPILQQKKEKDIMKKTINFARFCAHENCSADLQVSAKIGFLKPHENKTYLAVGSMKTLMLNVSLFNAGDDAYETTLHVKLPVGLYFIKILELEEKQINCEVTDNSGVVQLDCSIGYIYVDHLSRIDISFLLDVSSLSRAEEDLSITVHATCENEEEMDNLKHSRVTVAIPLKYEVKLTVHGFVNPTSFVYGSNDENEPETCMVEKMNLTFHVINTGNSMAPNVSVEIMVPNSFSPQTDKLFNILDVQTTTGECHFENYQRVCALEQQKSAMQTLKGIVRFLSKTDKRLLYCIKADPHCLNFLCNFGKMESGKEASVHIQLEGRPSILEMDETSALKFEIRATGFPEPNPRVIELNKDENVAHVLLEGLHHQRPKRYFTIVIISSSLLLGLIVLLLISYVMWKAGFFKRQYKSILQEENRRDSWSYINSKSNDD
Chain of AP-2 complex subunit beta (Homo sapiens) (P63010 whole entry, looked up, the tested form may be a part, one chain of several): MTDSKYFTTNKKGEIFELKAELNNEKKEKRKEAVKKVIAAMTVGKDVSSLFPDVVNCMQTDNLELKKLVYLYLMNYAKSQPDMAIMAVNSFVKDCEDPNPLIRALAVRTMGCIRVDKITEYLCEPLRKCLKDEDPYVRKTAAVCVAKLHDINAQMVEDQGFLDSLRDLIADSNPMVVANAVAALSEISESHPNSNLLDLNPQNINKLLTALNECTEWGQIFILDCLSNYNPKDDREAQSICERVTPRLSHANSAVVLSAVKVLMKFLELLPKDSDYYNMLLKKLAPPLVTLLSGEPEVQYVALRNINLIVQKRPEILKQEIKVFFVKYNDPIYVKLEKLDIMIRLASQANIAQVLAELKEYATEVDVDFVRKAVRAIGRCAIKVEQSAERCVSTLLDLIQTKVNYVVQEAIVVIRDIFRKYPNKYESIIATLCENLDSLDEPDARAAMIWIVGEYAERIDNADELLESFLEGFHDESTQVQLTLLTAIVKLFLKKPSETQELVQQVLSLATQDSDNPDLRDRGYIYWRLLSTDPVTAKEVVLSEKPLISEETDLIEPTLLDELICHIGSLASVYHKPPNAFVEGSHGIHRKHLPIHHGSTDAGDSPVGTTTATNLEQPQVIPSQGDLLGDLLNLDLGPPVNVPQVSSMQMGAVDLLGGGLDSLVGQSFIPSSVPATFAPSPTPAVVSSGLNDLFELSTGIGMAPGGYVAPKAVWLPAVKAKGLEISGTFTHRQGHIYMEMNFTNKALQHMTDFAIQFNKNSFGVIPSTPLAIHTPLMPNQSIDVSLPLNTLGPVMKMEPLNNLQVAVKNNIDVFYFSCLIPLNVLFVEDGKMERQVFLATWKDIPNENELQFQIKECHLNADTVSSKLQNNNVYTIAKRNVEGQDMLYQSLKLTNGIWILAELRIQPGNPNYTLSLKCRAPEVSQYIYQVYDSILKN
Chain of Beta-2 adrenergic receptor (Homo sapiens) (P07550 whole entry, looked up): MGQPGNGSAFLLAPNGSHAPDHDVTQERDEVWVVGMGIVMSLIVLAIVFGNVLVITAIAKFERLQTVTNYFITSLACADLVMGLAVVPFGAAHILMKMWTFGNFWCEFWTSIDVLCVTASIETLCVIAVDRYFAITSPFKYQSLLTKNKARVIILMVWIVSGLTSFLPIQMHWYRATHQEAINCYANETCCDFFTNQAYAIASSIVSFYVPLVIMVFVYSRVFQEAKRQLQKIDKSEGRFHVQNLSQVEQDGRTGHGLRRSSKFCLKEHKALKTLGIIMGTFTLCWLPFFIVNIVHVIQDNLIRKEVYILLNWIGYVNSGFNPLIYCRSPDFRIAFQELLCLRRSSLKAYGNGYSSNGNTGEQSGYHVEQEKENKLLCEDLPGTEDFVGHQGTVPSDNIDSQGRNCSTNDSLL

Take `FC(F)(F)c1ccc(-c2noc(CN3CCCN(C4CCCCC4)CC3)n2)cc1`: the percent of DMSO control GFP in test [1] was 100% (inactive). Further, the GFP response vs DMSO in test [2] was 105% (inactive); in test [4] it was 93.3% (inactive). In addition, the percent response of DMSO control in test [3] is 101% (inactive). Besides, in test [5], the GFP response, % of DMSO is 101% (inactive). Also, the double positive events in test [6] came to 62.5%. Besides, in test [6], the vesicle binding response is 5350% (inactive). Besides, the inhibition in [7] is -7.72% (inactive); in test [11] it was -10.2% (inactive); in test [15], -11% (inactive). Also, the superoxide response (% of plate) in [8] was 89.3% (inactive). For the same molecule, the aptamer binding inhibition in [9] was -12% (inactive). Moreover, the response in [10] is -4.45% (inactive); in test [12] it was 3.31% (inactive). Further, the binding (% of control) in test [13] was 103% (inactive). The efflux inhibition (fraction of control) in test [14] was -0.14 (inactive). In test [16], the differentiation response was 33.5% (inactive).

In the case of `O=C(NCc1ccc2c(c1)OCO2)c1ccc2c(c1)OCCO2`, in test [1], the percent of DMSO control GFP is 101% (inactive). Further, the GFP response vs DMSO was 105% (inactive) in [2] and 92.6% (inactive) in [4]. Also, the percent response of DMSO control in test [3] was 105% (inactive). Further, the GFP response, % of DMSO in [5] was 101% (inactive). For the same molecule, in test [6], the double positive events turned out to be 61%. In addition, the vesicle binding response in test [6] was 132% (inactive). Moreover, the inhibition in test [7] is 11% (inactive); in test [11] it was -6.32% (inactive); in test [15], 11% (inactive). The superoxide response (% of plate) in test [8] was 104% (inactive). For the same molecule, the aptamer binding inhibition in [9] is -1% (inactive). Also, the response in test [10] is 0.83% (inactive); in test [12], -0.38% (inactive). In test [13], the binding (% of control) is 103% (inactive). Besides, the efflux inhibition (fraction of control) in [14] is -0.21 (inactive). In test [16], the differentiation response was 20.3% (inactive).

As to `COc1ccc(C(=O)N2c3cc4c(cc3C(C)=CC2(C)C)OCO4)cc1`, the percent of DMSO control GFP in [1] was 97.8% (inactive). Also, the results for the GFP response vs DMSO in test [2] and in [4] were 103% (inactive) and 116% (inactive), respectively. In addition, the percent response of DMSO control in test [3] is 98.9% (inactive). Further, the GFP response, % of DMSO in test [5] is 93.4% (inactive). This molecule also displayed a double positive events in test [6] of 56.6%. Further, the vesicle binding response in test [6] was 40.1% (inactive). Besides, the values for the inhibition in test [7], in test [11] and in test [15] were -2.53% (inactive), -10.4% (inactive) and 10% (inactive), respectively. In addition, the superoxide response (% of plate) in [8] was 98.5% (inactive). For the same molecule, the aptamer binding inhibition in test [9] is 5% (inactive). For the same molecule, the response in test [10] is 4.24% (inactive); in test [12] it was -0.49% (inactive). Besides, in test [13], the binding (% of control) was 96.1% (inactive). In addition, in [14], the efflux inhibition (fraction of control) was -0.04 (inactive). In addition, the differentiation response in [16] is -1.71% (inactive).

As for `CC(=O)NS(=O)(=O)c1ccc(N)cc1`, in test [1], the percent of DMSO control GFP is 98.6% (inactive). The GFP response vs DMSO in [2] and in test [4] was 101% (inactive) in each case. Besides, the percent response of DMSO control in test [3] was 97% (inactive). For the same molecule, the GFP response, % of DMSO in [5] is 104% (inactive). In [6], this molecule showed a double positive events of 62.3%. In test [6], the vesicle binding response was 335% (inactive). Besides, the inhibition in test [7] was 0.59% (inactive); in test [11], -0.64% (inactive); in [15] it was 5% (inactive). In [8], the superoxide response (% of plate) was 101% (inactive). In addition, in test [9], the aptamer binding inhibition is 2% (inactive). The response is -16.2% (inactive) in test [10] and 0.06% (inactive) in test [12]. The binding (% of control) in test [13] is 103% (inactive). Further, the efflux inhibition (fraction of control) in [14] is 0.04 (inactive). The differentiation response in [16] is -3.02% (inactive).

On to `COc1ccccc1Oc1c(C)oc2c(CN3CCN(CCO)CC3)c(O)ccc2c1=O`, for which the percent of DMSO control GFP in [1] is 104% (inactive). Besides, the GFP response vs DMSO in test [2] was 101% (inactive); in [4], 98% (inactive). In test [3], the percent response of DMSO control is 109% (inactive). In addition, the GFP response, % of DMSO in test [5] is 104% (inactive). The double positive events in [6] turned out to be 58.7%. Besides, the vesicle binding response in [6] was 111% (inactive). Also, the inhibition was -11.8% (inactive) in [7], -2.65% (inactive) in test [11] and -1% (inactive) in [15]. In addition, the superoxide response (% of plate) in test [8] is 96.1% (inactive). In [9], the aptamer binding inhibition is -1% (inactive). In addition, the response in test [10] is 6.51% (inactive); in test [12], 0.24% (inactive). The binding (% of control) in test [13] was 103% (inactive). Besides, the efflux inhibition (fraction of control) in test [14] was -0.14 (inactive). In test [16], the differentiation response was 11.5% (inactive).

These data come from PubChem BioAssay.
